We go through 70 compounds from PubChem BioAssay AID588354 (The Scripps Research Institute Molecular Screening Center, 2011).

About 430 (0.12%) of roughly 360,000 compounds were called active. This is one part of a sample in which actives are shown more often than they occur.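 The calls were made as follows: active = inhibition above the campaign mean plus 3 SD, with each screening campaign given its own cutoff (cut at about 60% in these data); inactive = the rest.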

In general, inhibition refers to the drop in the measured response relative to a control, in per cent.

Nuclear receptor coactivator 1 (Homo sapiens), sequence (Q15788 whole entry, looked up, the tested form may be a part): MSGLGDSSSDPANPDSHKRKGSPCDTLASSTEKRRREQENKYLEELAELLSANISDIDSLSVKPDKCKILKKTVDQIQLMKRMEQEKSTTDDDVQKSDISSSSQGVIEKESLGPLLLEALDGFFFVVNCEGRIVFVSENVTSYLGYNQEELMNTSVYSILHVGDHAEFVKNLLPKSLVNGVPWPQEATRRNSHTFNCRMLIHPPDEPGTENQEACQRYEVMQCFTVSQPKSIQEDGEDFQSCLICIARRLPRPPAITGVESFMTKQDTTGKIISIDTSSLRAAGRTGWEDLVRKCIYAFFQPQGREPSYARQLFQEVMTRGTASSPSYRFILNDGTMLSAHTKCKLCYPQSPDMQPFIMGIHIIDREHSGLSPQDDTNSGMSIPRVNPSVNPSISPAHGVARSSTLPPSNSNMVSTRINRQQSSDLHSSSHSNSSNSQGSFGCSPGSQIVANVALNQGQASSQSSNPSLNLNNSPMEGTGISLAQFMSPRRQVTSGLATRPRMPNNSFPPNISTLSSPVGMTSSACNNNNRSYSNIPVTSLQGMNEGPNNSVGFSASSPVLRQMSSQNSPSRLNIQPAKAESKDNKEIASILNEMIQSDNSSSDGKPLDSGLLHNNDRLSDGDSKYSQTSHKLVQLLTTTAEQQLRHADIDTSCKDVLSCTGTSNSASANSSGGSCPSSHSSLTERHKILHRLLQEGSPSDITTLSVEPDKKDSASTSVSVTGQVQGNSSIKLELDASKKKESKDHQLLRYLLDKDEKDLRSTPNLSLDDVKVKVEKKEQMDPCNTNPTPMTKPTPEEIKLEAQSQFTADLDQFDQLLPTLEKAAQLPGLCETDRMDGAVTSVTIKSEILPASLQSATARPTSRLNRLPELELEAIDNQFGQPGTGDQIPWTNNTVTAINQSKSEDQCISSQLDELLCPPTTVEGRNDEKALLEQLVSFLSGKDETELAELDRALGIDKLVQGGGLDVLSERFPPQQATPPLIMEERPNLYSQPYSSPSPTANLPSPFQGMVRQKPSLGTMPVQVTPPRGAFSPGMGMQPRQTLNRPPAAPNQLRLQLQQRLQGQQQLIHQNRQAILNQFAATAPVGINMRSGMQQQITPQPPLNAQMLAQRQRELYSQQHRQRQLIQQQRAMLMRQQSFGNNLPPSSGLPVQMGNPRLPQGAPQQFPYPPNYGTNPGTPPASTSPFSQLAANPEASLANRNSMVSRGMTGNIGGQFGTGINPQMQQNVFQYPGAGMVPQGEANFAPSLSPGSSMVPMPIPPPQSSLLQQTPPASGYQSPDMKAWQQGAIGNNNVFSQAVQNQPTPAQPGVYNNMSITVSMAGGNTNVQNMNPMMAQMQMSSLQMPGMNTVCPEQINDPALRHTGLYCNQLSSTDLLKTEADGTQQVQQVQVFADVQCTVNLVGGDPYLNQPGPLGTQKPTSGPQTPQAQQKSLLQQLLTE

The assay concerns the target Nuclear receptor coactivator 1 (Homo sapiens) (UniProt Q15788). Put plainly: SRC1 coactivator transcriptional activity inhibitors, primary screen, cell-based, luminescence (AID 588354).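 Also: 0% = DMSO treated cells and 100% = gossypol at 36 µM.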 The following applies: HEK293 GAL4-SRC1 luciferase reporter, at 3.6 µM, active compounds read high. A general note: A reporter such as luciferase makes a cellular process visible.
Consider `O=S(=O)(c1ccc(Cl)cc1)c1nc(-c2ccccc2F)oc1NCCN1CCOCC1`, for which the inhibition is -8.54% (inactive).
Take `O=C(CCn1c(=S)[nH]c2cc3c(cc2c1=O)OCO3)NCc1ccc(Cl)cc1`: the inhibition was 10% (inactive).
Take `COc1ccc(OC)c(Nc2nc3ccccc3n3cnnc23)c1`: the inhibition was 1.7% (inactive).
Then `COc1ccc2c(c1)N(C)/C(=C1/SC(=S)N(NC(C)=O)C1=O)S2`, with -35.2% (inactive).
Then `COc1ccc(NC(=O)CSc2nc(NS(=O)(=O)c3ccc(C)cc3)cc(=O)[nH]2)cc1`, with -19.6% (inactive).
Then `CO/N=C/c1cn(-c2ccc(Cl)cc2)nn1`, with -12.7% (inactive); and `CCOc1ccc(-n2cnnn2)cc1S(=O)(=O)N1CCC(C)CC1C` (stereo not given), with 4.05% (inactive); and `O=S(=O)(NCc1ccc2c(c1)OCO2)c1cccc2nsnc12`, with -3.02% (inactive).
On to `O=C(O)COCC(=O)NCc1csc2ccc(Cl)cc12`, for which the inhibition was 11.9% (inactive).
In the case of `CC1CCCC(C)N1/N=C/c1ccccc1OC(F)F` (stereo not given), the inhibition was -2.18% (inactive).
Turning to `O=C(O)C1CCCN1C1=NS(=O)(=O)c2ccccc21` (stereo not given), the inhibition was 12.2% (inactive).
As for `CCOC(=O)N1CCC(O)(c2cc(C)c(C)cc2C)CC1`, the inhibition is -15.8% (inactive).
For `O=C(NN=Cc1ccccc1O)NN=Cc1ccccc1O`, the inhibition was 63% (active).
As to `CC12C(=O)N(n3cnnc3)C(=O)C1C1C=CC2C1` (stereo not given), the inhibition is -10.2% (inactive).
Then `CC(C)Oc1ccc(/C=N/NC(=O)c2nnn(-c3nonc3N)c2CN(C)C2CCCCC2)cc1`, with 7.06% (inactive); and `CCc1ccc(C(=O)N2CCN(S(=O)(=O)c3sc(C(=O)O)c(C)c3C(=O)O)CC2)cc1`, with -9.2% (inactive); and `CCc1ccc(CN(C)C(=O)C2CCC(=O)N(Cc3cccc(OC)c3)C2)nc1` (stereo not given), with 5.84% (inactive).
For `C[C@H]1CN([C@@H](C)CO)C(=O)c2cc(Br)cnc2O[C@H]1CN(C)S(=O)(=O)c1cccs1`, the inhibition was -44.2% (inactive).
Then `COCCOC1CCN(C(=O)c2ccc(OC)c(OC3CCN(C(C)C)CC3)c2)CC1`, with -0.27% (inactive); and `CN(C)/C=C(/C(=O)c1ccccc1Cl)S(C)(=O)=O`, with -22.7% (inactive).
The same measure for `Cn1c(-c2ccc(C(F)(F)F)cc2)cc2onc(-c3ccccc3)c2c1=O`: -53.3% (inactive); for `Cc1cccc(C(=O)N2CCCC(Nc3ccc(C(C)C)cc3)C2)n1` (stereo not given): 1.61% (inactive).
In the case of `CC(C)(C)SCCSC1=CC(=O)CC(c2ccccc2)C1` (stereo not given), the inhibition was -111% (inactive).
Then `CC(=O)NC1(c2ccc(F)cc2)CCN(C(=O)c2c(F)cccc2F)CC1`, with -14.7% (inactive).
The same measure for `CC1CN(c2nc(-c3ccccc3)nnc2-c2ccccc2)CC(C)O1` (stereo not given): 10.6% (inactive); for `CCn1c(C(C)C)n[nH]c1=S`: -20.3% (inactive).
The same measure for `COC(=O)Cc1[nH]n(-c2nc3ccccc3s2)c(=O)c1C(C)=Nc1ccc(OC)cc1`: 81.3% (active); for `C[C@@H](C(=O)N1CCNCC1)n1cc(CCC(=O)O)nn1`: 3.05% (inactive).
Take `C=CCOc1cccc(C2NC(=O)c3ccccc3O2)c1` (stereo not given): the inhibition was 3.13% (inactive).
In the case of `COCCN(Cc1nc(-c2ccc(C(F)(F)F)cc2)no1)C(C)C`, the inhibition is -8.16% (inactive).
The same measure for `CC(C)CCNC(=O)CCNS(=O)(=O)c1ccc(Cl)cc1`: -13% (inactive).
The same measure for `CC(=O)NC1C(Oc2ccc(C=O)cc2)OC(COC(C)=O)C(OC(C)=O)C1OC(C)=O` (stereo not given): -13.2% (inactive); for `Nc1c(N(CCCO)C(=O)C2CCCC2)c(=O)[nH]c(=O)n1Cc1ccccc1`: -4.42% (inactive).
Then `COc1ccc(N2CCN(C(=O)Cn3cnc4sc(C)c(S(=O)(=O)N5CCOCC5)c4c3=O)CC2)cc1`, with 1.72% (inactive).
Regarding `CCCCOC(=O)NCN1C(=O)C2C3C=CC(C3)C2C1=O` (stereo not given), the inhibition is 1% (inactive).
In the case of `Cc1cc(NCc2cccnc2)no1`, the inhibition was 25.1% (inactive).
Then `CCCc1noc2c1/C(=N\O)CCC2`, with 7.65% (inactive).
Then `Cc1ccnc2nc(C(=O)OCC(=O)N(CC(C)C)CC(C)C)nn12`, with 2.84% (inactive).
Then `COc1ccc([C@H]2[C@H](C(C)=O)N3N=Cc4ccccc4C3C23C(=O)OC(C)(C)OC3=O)cc1` (stereo not given in full), with -26.2% (inactive).
Consider `CCCCCC(O)c1cccc(OCc2ccc3ccccc3n2)c1` (stereo not given), for which the inhibition was -17.6% (inactive).
For the compound `Cc1cc(C)c2c(c1)c(C)cc1nnc(SCC(=O)NCc3ccco3)n12`, the inhibition is -10.2% (inactive).
The same measure for `O=C(COC(=O)CCOc1ccccc1)Nc1cc(S(=O)(=O)N2CCCCC2)ccc1Cl`: -9.87% (inactive).
In the case of `CCn1nc(C)c(CNC(=O)C2CCC(=O)N(Cc3cccc(F)c3)C2)c1C` (stereo not given), the inhibition is -37.5% (inactive).
Then `COc1ccccc1C(=O)NC(=O)COC(=O)c1ccco1`, with 3.45% (inactive).
Then `COc1ccc(CCN2C(=O)N(c3ccc(OC)cc3)C(=O)C2CC(=O)Nc2ccc(OC)cc2)cc1` (stereo not given), with -12.4% (inactive).
As for `C[C@@H]1C[C@@H]2O[C@H]2/C=C\C=C\C(=O)Cc2c(Cl)c(O)cc(O)c2C(=O)O1`, the inhibition was 53.8% (inactive).
The same measure for `Nc1nc(SCC(=O)N2CCN(S(=O)(=O)c3ccc(Cl)cc3)CC2)n[nH]1`: 9.56% (inactive); for `Cc1cc(C)nc(-n2ncc3c2CC(c2ccc(C(C)C)cc2)CC3=O)n1` (stereo not given): -16.7% (inactive).
Consider `O=C(NCCN1CCOCC1)c1cc(Sc2cccc(Cl)c2)nc2ccccc12`, for which the inhibition is -5.48% (inactive).
In the case of `Cc1[nH]c(C)c(S(=O)(=O)N2CCC(C)CC2)c1C(=O)N1CCCC1`, the inhibition is 0.69% (inactive).
With `O=C(NCCc1ccccc1)Oc1ccc(Cl)cc1`, the inhibition is -56.8% (inactive).
The same measure for `COc1ccc(-c2nnc(SCC(=O)Nc3cccnc3Cl)n2C)cc1`: 16.4% (inactive).
For the compound `C=CCC1(CC=C)CCCN1C(=O)c1cc(COc2ccc(-n3cncn3)cc2)on1`, the inhibition was -1.06% (inactive).
Then `CCC(C)c1ccccc1NC(=O)CN(C)CC(=O)Nc1ccccc1SC` (stereo not given), with 3.11% (inactive); and `C=CCN1C=C(C(=O)c2ccccc2)C(=O)CC1`, with -2.55% (inactive); and `CC(C)(C)c1ccccc1NC(=O)CN1C(=O)NC2(CCCC2)C1=O`, with -13.8% (inactive).
Turning to `CN(Cc1ccc(CNC[C@H]2O[C@@H](n3cnc4c(N)ncnc43)[C@H](O)[C@@H]2O)o1)S(C)(=O)=O`, the inhibition was -4.89% (inactive).
Turning to `CCN(c1ccccc1)S(=O)(=O)c1ccc(OCC(=O)N2CCCC2)cc1`, the inhibition was -2.15% (inactive).
Then `CCN(CC)C(=O)C1=C(C)N(Cc2ccccc2)C(=O)C(CC(=O)NC(c2ccccc2)c2ccccc2)C1` (stereo not given), with -24.8% (inactive); and `CC1CC(NC(=S)N(C)C)CC(C)(C)C1` (stereo not given), with 0.06% (inactive).
Then `Cc1ccc(C)c(OCc2cc(C(=O)N3CCN(c4cnccn4)CC3)no2)c1`, with -12.1% (inactive); and `CCCCNS(=O)(=O)c1ccc2nc(SCC(=O)Nc3cc(C)cc(C)c3)[nH]c2c1`, with 12% (inactive); and `O=C(N/N=C/c1ccccc1O)/C(=C/c1ccccc1)CCO`, with 30.9% (inactive).
Turning to `COC(=O)CNC(=O)c1ccc2c(c1)S(=O)(=O)c1ccccc1C2=O`, the inhibition is -9.27% (inactive).
Then `O=C(O)C1C2CC2CN1C(=O)c1ccc(Cl)cc1Cl` (stereo not given), with 10.7% (inactive); and `COc1cccc(/C=C(/CC(=O)Nc2ccc(N3CCOCC3)cc2)c2nc3ccccc3s2)c1`, with -38.5% (inactive); and `O=C(NCc1ccccc1)C(c1ccco1)N(C(=O)c1csnn1)c1ccccc1F` (stereo not given), with -7.13% (inactive).
The same measure for `Cc1nc(-c2ccccc2)sc1-c1nc(-c2ccccc2)ncc1S(=O)(=O)c1ccccc1`: 7.02% (inactive); for `Cc1ccsc1C(=O)OCC(=O)c1cc(C)n(CC2CCCO2)c1C` (stereo not given): 82.3% (active).
Take `Clc1ccc(Cn2ncc3c(NCc4cccnc4)ncnc32)cc1`: the inhibition is -4.66% (inactive).
